PKA-R2B act: activators of PKA-R2B holoenzyme, primary screen, biochemical, fluorescence polarization, Cy5-IP20, human. 340,000 tested, 0.079% active. cAMP-dependent protein kinase catalytic subunit beta (Homo sapiens) + cAMP-dependent …. activation, % at 11.4 µM. PKA-R2B holoenzyme dissociation; R2B truncated from residue 108, S112A mutant; 0% DMSO only, 100% 113 µM cGMP;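 active means activation above a cutoff set at the mean over all compounds plus 3 SD, cut at about 18% in these data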;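 further: higher means more holoenzyme dissociation and a rise in polarization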
PKA-R1A activ: activators of PKA-R1A holoenzyme, primary screen, biochemical, fluorescence polarization, Cy5-IP20, bovine R1A, mouse PKAc. AID 504707, 2011. activation, % at 11.4 µM. PKA-R1A dissociation; scaled: DMSO 0%, 113 µM cGMP 100%. 340,000 tested, 0.083% active;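 active means percent activation above the mean of all tested compounds plus 3 SD, cut at about 19% in these data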;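 further: higher means more PKAc released from R1A so a rise in polarization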
CHT inh: inhibitors of human choline transporter CHT. CHT-expressing cells, membrane potential dye, choline response; stronger effect = lower value. High affinity choline transporter 1 (Homo sapiens), Q9GZV3. B-score at 10 µM. 310,000 tested, 0.86% active;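 active means B-score over 3 SD under the library average, and starting fluorescence ratio not unusually high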;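 further: choline stimulus applied at its EC90 after an EC20 pre-addition; B-score computed on integrated fluorescence ratio after choline addition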
TMEM16A act: TMEM16A chloride channel activators or potentiators, primary screen, cell-based, HTS; Anoctamin-1 (Mus musculus), Q8BHY3; HEK293 TMEM16A/YFP-H148Q/I152L, iodide quench fluorescence; stronger effect = lower value; B-score at 10 µM; 340,000 tested, 0.3% active;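 active means fluorescence-ratio B-score plate-corrected deviation score at least 3 library SD below zero, with starting fluorescence score within 5 deviations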;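 further: channel opened by trigger with iodide after compound preincubation; score built on the fluorescence ratio of max minus min over baseline; more negative score means more quench and so TMEM16A activation or potentiation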
Target sequence (Q8BHY3 whole entry, looked up): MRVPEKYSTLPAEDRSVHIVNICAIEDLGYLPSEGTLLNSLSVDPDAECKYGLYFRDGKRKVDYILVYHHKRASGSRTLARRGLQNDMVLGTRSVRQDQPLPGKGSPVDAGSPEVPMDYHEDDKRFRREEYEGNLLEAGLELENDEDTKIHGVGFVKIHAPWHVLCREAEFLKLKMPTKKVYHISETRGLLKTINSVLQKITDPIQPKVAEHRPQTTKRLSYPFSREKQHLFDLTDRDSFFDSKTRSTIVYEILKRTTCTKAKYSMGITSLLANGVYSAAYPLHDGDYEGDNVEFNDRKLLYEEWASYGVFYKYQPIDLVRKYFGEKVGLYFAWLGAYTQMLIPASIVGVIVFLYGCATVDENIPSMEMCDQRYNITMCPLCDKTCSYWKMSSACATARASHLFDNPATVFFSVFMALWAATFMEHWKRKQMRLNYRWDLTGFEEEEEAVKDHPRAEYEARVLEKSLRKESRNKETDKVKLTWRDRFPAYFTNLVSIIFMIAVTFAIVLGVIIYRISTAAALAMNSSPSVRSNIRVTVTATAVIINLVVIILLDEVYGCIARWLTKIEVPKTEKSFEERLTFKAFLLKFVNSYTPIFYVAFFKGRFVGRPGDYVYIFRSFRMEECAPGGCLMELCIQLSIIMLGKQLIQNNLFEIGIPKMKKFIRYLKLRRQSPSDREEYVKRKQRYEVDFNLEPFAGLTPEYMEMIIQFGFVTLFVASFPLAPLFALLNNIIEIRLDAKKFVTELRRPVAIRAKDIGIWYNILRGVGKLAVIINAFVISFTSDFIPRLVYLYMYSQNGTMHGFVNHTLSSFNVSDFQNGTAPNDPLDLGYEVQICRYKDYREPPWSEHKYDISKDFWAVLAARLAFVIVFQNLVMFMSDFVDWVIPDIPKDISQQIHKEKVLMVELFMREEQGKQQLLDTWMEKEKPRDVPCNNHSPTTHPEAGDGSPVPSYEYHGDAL
TMEM16A inh: TMEM16A chloride channel inhibitors, primary screen, cell-based, HTS. HEK293 TMEM16A/YFP iodide influx fluorescence, ionomycin. AID 588511, 2011. 310,000 tested, 1.2% active. Anoctamin-1 (Mus musculus), Q8BHY3. normalized B-score (activity score, 25-100; higher = stronger inhibition) at 10 µM;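 active means ratio plate-corrected score three or more library SD toward inhibition, starting fluorescence score within five deviations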;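 further: score derived from kinetic fluorescence span divided by baseline fluorescence per well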
CHT allo act: CHT positive allosteric modulators, primary screen, cell-based, membrane potential dye, choline EC20; 310,000 tested, 0.49% active; CHT-expressing cells; stronger effect = higher value; LV-AA mutant CHT in HEK293 cells; B-score at 10 µM;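 active means initial fluorescence not abnormally high and integrated response B-score, plate-corrected, over 3 SD above library mean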
CHT activ conf: CHT activators, confirmation, cell-based, membrane potential dye, duplicate; shares compounds with CHT allo act; CHT-expressing cells, membrane potential dye fluorescence (FDSS); % of choline EC20–EC90 response window; HEK293 expressing CHT LV-AA mutant; choline added at its EC20; activation, % at 10 µM; 2,500 tested, 91% active;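 active means primary screen active, with duplicate mean activation above negative control mean plus 3 SD, cut at about 11% in these data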
HEK293 MP dye: membrane potential response in parental HEK293 cells, counter-screen for CHT activator project, cell-based, membrane potential dye. 2,500 tested, 62% active. ratio readout change at 10 µM, hits read low. membrane potential dye fluorescence (FDSS); measured after EC20 choline addition. shares compounds with CHT allo act;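 active means duplicate-averaged ratio beyond 3 SD from buffer wells, up or down, though filed actives are nearly all decreases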
An asterisk follows results filed as active; i = inactive; x = not tested or not shown. Rows were chosen to be rich in hits. Some 2.5% of all compounds tested hit in one or more screens of this group.

SMILES	PKA-R2B act	PKA-R1A activ	CHT inh	TMEM16A act	TMEM16A inh	CHT allo act	CHT activ conf	HEK293 MP dye
Cc1cc(C)cc(OCC(=O)OCC(=O)N(CC(C)C)c2c(N)n(Cc3ccccc3)c(=O)[nH]c2=O)c1	-6	-1	i	i	i	i	x	x
COc1ccc(CN(C)C(=O)c2ccccc2OCc2c(C)noc2C)c(OC)c1	0	14	x	i	x	x	x	x
CN(C)S(=O)(=O)N(CC(=O)NCCSCc1ccc(Cl)cc1)c1ccccc1	4	6	i	i	i	8*	1	i
CCCCn1nc(C(=O)NC2CCCCCC2)c2ccccc2c1=O	15	1	x	i	x	x	x	x
CC1Cc2ccccc2N1C(=O)Cc1cccs1 (configuration not stated)	9	-9	i	i	i	i	x	x
COc1ccc(Br)cc1CN(C)C(=O)c1ccccc1OCc1c(C)noc1C	-5	0	i	i	i	i	38*	i
Cc1sc(NC(=O)c2ccccc2)c(C(=O)NCCN(C)C)c1C	7	-5	i	i	i	i	37*	-57*
Cc1cc(N2CCN(Cc3cn(C)nc3-c3ccccc3F)CC2)cc(C)n1	-1	-7	i	i	i	i	77*	-74*
O=C(N/N=C/c1ccc(O)cc1)c1cc[n+](Cc2ccccc2)cc1	2	4	i	i	i	i	37*	-29*
CCCn1c(C)cc(=O)c2cc(NC(=O)c3cnccn3)ccc21	-10	-4	i	i	i	i	41*	-80*
CCCC(c1nnnn1Cc1ccc(F)cc1)N1CCN(C2CCCCC2)CC1 (configuration not stated)	3	-3	i	i	i	10*	36*	i
CCOC(=O)C(NC(=O)CC)(Nc1sc2c(c1C(=O)OC)CCN(C)C2)C(F)(F)F (configuration not stated)	10	-3	i	i	i	7.5*	26*	-49*
CCOc1ccc(C(C(=O)NC2CCCC2)N(Cc2ccccc2)C(=O)c2nsc(Cl)c2Cl)cc1 (configuration not stated)	-1	-1	i	i	i	i	1	i
COc1ccc(C(=O)C[n+]2cc(Br)cc3ccccc32)cc1[N+](=O)[O-]	1	0	i	i	i	i	31*	-38*
Cc1ccc2nc3ccc(N4CCCC4)nn3c(=O)c2c1	-8	5	i	i	i	i	44*	-46*
O=C(COc1cccc2cccnc12)N/N=C1\SCC(=O)N1Cc1ccco1	-6	-4	i	i	i	7.2*	66*	-55*
CN(c1ccccc1)S(=O)(=O)c1ccc(C(=O)N2CCCC(C(F)(F)F)C2)cc1 (configuration not stated)	-8	-8	i	i	i	i	x	x
COc1ccc(C(=O)NCCc2ccc(C)cc2)cc1OC1CCN(C(C)=O)CC1	-4	-1	i	i	i	i	x	x
O=C(Nc1ccccc1OC(F)F)c1ccc(N2CCCC2=O)cc1	5	6	x	x	x	x	x	x
NC(=O)c1nsc(C(=O)N(CC(=O)NC2CCCCC2)Cc2ccc(F)cc2)c1N	-8	0	i	i	i	i	x	x
O=C(NNC(=O)C1CC(c2cccs2)=NO1)Nc1ccc(Cl)cc1 (configuration not stated)	-8	-4	i	i	i	i	x	x
CCOC(=O)c1nnn(-c2ccc([N+](=O)[O-])cc2)c1C	1	9	i	i	i	i	x	x
O=c1[nH]cccc1-c1nc2ccccc2[nH]1	0	4	i	i	i	i	34*	-30*
COc1ccc(NC(=O)C(=O)NNC(=O)c2cccs2)c(OC)c1	-3	6	i	i	i	7.2*	69*	-47*
O=[N+]([O-])c1cc2ncccc2c2ncccc12	7	6	x	x	x	x	x	x
SMILES	PKA-R2B act	PKA-R1A activ	CHT inh	TMEM16A act	TMEM16A inh	CHT allo act	CHT activ conf	HEK293 MP dye
COc1ccc(S(=O)(=O)N(CC(=O)N2CCCCCC2)c2ccccc2OC)cc1	-10	1	i	i	i	i	x	x
CCn1cc(S(=O)(=O)c2ccc(C)cc2)c(=O)c2cc(F)c(N3CCN(C)CC3)cc21	-1	-13	i	i	i	i	49*	-49*
CCN(CC)CCNS(=O)(=O)c1ccc2c3c(cccc13)C(=O)N2	0	-3	i	i	i	7.4*	73*	-74*
COc1ccccc1/C=C/C(=O)NCC(=O)N=Nc1c(O)[nH]c2ccccc12	2	-4	i	i	i	i	x	x
COc1ccccc1NC(=O)N(CCN1CCCC1)Cc1cc2cc(C)ccc2[nH]c1=O	2	6	i	i	i	i	x	x
COc1ccc(Cl)cc1C(Nc1cccnc1)c1ccc2cccnc2c1O (configuration not stated)	-7	-7	i	i	i	i	19*	i
O=C(CCc1ccccc1)Nc1ccc(F)cc1F	-1	-4	i	i	i	i	x	x
O=S(=O)(Nc1ccc2c(c1)OCCO2)c1ccc(F)c(F)c1	11	7	i	i	i	i	x	x
